# Gal4-VP16 FLuc: counter-screen for ROR gamma inhibitors: Gal4-VP16 reporter; Drosophila S2 Gal4-VP16 UAS-luciferase, luminescence, 20 h; Potency, µM (top dose mostly 53.6 µM), for inactives: at the top dose activity, negative = inhibition, usual class: inhibitors; 3.5% of 310,000 active; AID 2546;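 also: Gal4-VP16 expression switched on by copper sulfate through the metallothionein promoter; potency is read from the fitted curve at half-maximal effect; nearly all actives have a fitted effect of over 50% in size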
# ELG1 repair inh: ELG1-dependent DNA repair inhibition. 2.3% of 330,000 active. Potency, µM (doses to about 46.1 µM), without a hit: at the top dose activity change, negative = inhibition, most hits filed as inhibitors. HEK293T ELG1-luciferase reporter, luminescence, 16 h; DNA damage induced by 5-fluorouridine; also: potency is read from the fitted curve at half-maximal effect; nearly all actives have a fitted effect of over 55% in size
#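 DMSO vehicle served as the neutral condition. Each well held 2,000 cells given 5-fluorouridine plus compound; after 16 hr at 37 °C/5% CO2, ONE-Glo was added and luciferase measured 30 min later.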
# TDP1 cell noCPT: qHTS for Inhibitors of human tyrosyl-DNA phosphodiesterase 1 (TDP1): qHTS in cells in absence of CPT | Potency, µM (highest dose often 46.2 µM), for the others: at the highest dose activity change, negative = growth inhibition, most hits filed as inhibitors | DT40 Tdp1-/- hTDP1 cells, no CPT, ATP luminescence, 48 h | 15% of 420,000 active; also: potency is read from the fitted curve at half-maximal effect; nearly all actives have a fitted effect of over 55% in size
#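 Compound effects on proliferation are scored in DT40 Tdp1-/-;hTDP1 cells in the absence of CPT. ATP levels (CellTiter-Glo luminescence) are recorded after a ≥48 hr, 37 °C incubation.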
# DT40 TDP1 CPT: DT40-hTDP1 cell growth loss with CPT | chicken DT40 Tdp1-/-;hTDP1 cells + 20 nM CPT, ATP luminescence, 48 h | Potency, µM (series often up to 46.2 µM), inactives show at the highest dose activity change, negative = growth inhibition, usual class: inhibitors | 12% of 420,000 active | AID 686979; also: potency is read from the fitted curve at half-maximal effect; nearly all actives have a fitted effect of over 55% in size
#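 Cell growth measured by CellTiter-Glo luminescence after a minimum 48 h, 37 C compound exposure with 20 nM CPT in Tdp1-knockout DT40 cells stably expressing hTDP1, seeded 400/well; qHTS titration format.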
# RORg inh: ROR gamma (mouse) transcription inhibition. P51450. Drosophila S2 Gal4-RORgamma UAS-luciferase reporter, 20 h. Potency, µM (series often up to 53.6 µM), for the others: top-dose activity change, negative = inhibition, hits mostly inhibitors. 5.4% of 310,000 active; also: potency is read from the fitted curve at half-maximal effect; nearly all actives have a fitted effect of over 60% in size
# Target sequence (P51450 whole entry, looked up, the tested form may be a part): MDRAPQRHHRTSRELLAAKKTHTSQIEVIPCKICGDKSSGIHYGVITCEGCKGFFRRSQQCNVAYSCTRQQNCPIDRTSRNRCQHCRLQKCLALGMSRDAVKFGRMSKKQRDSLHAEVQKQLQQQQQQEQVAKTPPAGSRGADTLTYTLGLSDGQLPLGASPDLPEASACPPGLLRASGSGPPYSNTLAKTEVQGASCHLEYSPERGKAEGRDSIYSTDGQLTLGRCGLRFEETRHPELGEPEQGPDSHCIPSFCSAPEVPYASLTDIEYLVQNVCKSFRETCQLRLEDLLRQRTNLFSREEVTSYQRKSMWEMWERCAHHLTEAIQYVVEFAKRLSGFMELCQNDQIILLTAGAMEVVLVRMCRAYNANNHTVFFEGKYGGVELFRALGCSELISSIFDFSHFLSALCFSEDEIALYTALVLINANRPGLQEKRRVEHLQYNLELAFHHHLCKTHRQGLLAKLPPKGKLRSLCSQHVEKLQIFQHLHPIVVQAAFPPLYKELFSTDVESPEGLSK
#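 A Gal4/UAS one-hybrid system in insect cells: metallothionein-promoter Gal4–ROR gamma fusion plus Photinus luciferase reporter. Copper sulfate 700 uM final, 20 hr ambient incubation, luminescent detection after 10 min with reagent.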
# IL1B secr inh: inflammasome signaling inhibition, IL-1 beta readout; 4.7% of 360,000 active; activity change, % at 57.5 µM; THP-1 LPS/ATP IL-1B secretion, AlphaLISA, 16 h; active compounds read low; AID 743279; in the data active = activity change below about -50%; inconclusive = mostly about -30% to -49%
#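 THP-1 cells pretreated 1 hr with compounds (up to 57.5 uM final), then stimulated with LPS (250 ng/mL final) plus ATP (1.25 mM final); secreted IL-1B measured by AlphaLISA after 16 hr, decreased signal indicating inhibition.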
# * marks the source's active call; other numbers are inactive results; ? = inconclusive; . = no result given; ! = a repeat was not active; [ ] = dose if it differs, or a comment. Sampled rows, rich in hits. Any-hit rate of the full collection: about 21%. Unless noted, calls follow the shape of the dose curve; as a rule, active = well fitted curve in the direction sought with a large enough effect; inconclusive = small, poorly fitted or top-dose-only effect, or another doubt; inactive = no such curve, though single readings can be large; an effect the other way counts as inactive or inconclusive. % is scaled to controls: 0 for no effect and ±100 for the full control effect.
SMILES,Gal4-VP16 FLuc,ELG1 repair inh,TDP1 cell noCPT,DT40 TDP1 CPT,RORg inh,IL1B secr inh
Cc1ccc2nc(N)nnc2c1,.,.,0.517µM*,?,.,-3.2
CCOc1ccc(OCCn2c(SCC(=O)O)nc3ccccc32)cc1,3.9%,-9.4%,-8.1%,-8.1%,9.2%,-21.9
O=C(Nc1ccc(Br)cc1)NC1CCCCCCC1,?,?,?,?,?,-90.2*
O=C(CCl)NC1CCCc2ccccc21 (stereo not drawn),-4.9%,0.0%,18.4µM*,14.6µM*,-11.5%,-98.3*
CC(C)CNC(=O)NC(=O)CSc1nc2ccccc2n1CC(C)C,0.1%,-9.1%,23.1µM*,?,-0.8%,-8.8
Cc1cc(NC(=O)CSc2nccn2-c2cccc(C)c2C)no1,1.1%,?,20.6µM*,?,-4.0%,18.9
CCc1nc(SCC(=O)N2CCCC2)c2ccccc2n1,5.0%,-19.8%,-9.6%,-1.5%,35.7%,-94.0*
CC(C)N(Cc1ccccc1)S(=O)(=O)c1ccc(-n2cccn2)cc1,.,.,?,?,.,9.9
CCOC(=O)c1ccc(-n2c(CN3CCOCC3)nc3ccc([N+](=O)[O-])cc3c2=O)cc1,7.0%,4.1%,-3.8%,-10.0%,30.7%,45.4
O=C(c1cnccn1)N1CCC2(CC1)CCN(c1ccccc1)CC2,-4.3%,.,?,17.8%,22.0%,.
O=c1c2ccccc2nc2n1C(CSCc1ccc(Cl)cc1Cl)CS2 (stereo not drawn),22.4µM*,-9.5%,6.51µM*,9.2µM*,-1.7%,?
CCN(CC)S(=O)(=O)N1CCC(C(=O)NCc2ccc(C)cc2)CC1,-9.2%,23.1%,-15.1%,-7.8%,25.7%,-4.5
Cc1ccccc1NC(=O)COc1ccccc1C,.,?,7.0%,-0.3%,.,-2.8
CCCN(CCC)C(=O)Cn1c(=O)n(-c2ccc(CC)cc2)c(=O)c2c3c(sc21)CCC3,.,.,16.4µM*,?,.,.
O=S(=O)(Nc1ccc(Br)cc1)c1cccc(NS(=O)(=O)c2cccs2)c1,.,.,-9.9%,-19.7%,.,25.1
CC(=O)Nc1sc(C)c(C)c1C(=O)OCC(=O)N(Cc1ccccc1)C(C)C,.,-22.4%,-28.4%,?,.,20.9
COC(=O)c1cc(OC)c(OC)cc1NCC(=O)Nc1ccc(C)cc1,-6.2%,-27.8%,-11.2%,-23.3%,63.5%,-52.1*
N#Cc1nc(-c2cccc3ccccc23)oc1NCCN1CCCCC1,-6.1%,?,16.4µM*,18.4µM*,5.1%,?
Cc1nc2ccc(NC(=O)c3cccc(S(=O)(=O)N(C)c4ccccc4)c3)cc2s1,-28.7%,18.4µM*,6.51µM*,3.66µM*,?,37.4
Cn1cccc1/C=C(\C#N)C(N)=S,3.0%,-1.2%,1.2%,1.3%,-14.8%,23.6
O=C(NCC1CCCO1)c1ccc2c(c1)N(Cc1ccc(F)cc1)CCS2 (stereo not drawn),1.6%,-23.1%,?,?,-0.1%,-7.4
Cc1ccc(C2c3[nH]c4ccccc4c3CCN2C(=O)c2ccc(N(C)C)cc2)cc1 (stereo not drawn),.,.,20.6µM*,20.6µM*,.,.
COc1cc(-c2coc3c(C(=O)NCc4cccc(Cl)c4)cccc23)ccc1O,.,.,18.4µM*,?,.,-54.5*
C/C(CC(=O)Nc1ccc(OCc2ccccc2)cc1)=N\NC(=O)C(=O)Nc1cccc(C)c1,?,?,9.2µM*,?,-18.0%,?
COc1cc(Cn2c3ccc(NC(=S)NCc4ccc(C)cc4)cc3c(=O)n2C)ccc1F,.,.,20.6µM*,?,.,-29.5
SMILES,Gal4-VP16 FLuc,ELG1 repair inh,TDP1 cell noCPT,DT40 TDP1 CPT,RORg inh,IL1B secr inh
CCCCC(=O)N/C(N)=N/c1nc2ccccc2o1,-11.8%,?,?,?,?,-11.1
COC(=O)CC1=COC(O)C2C(CO)=CC[C@@H]12 (stereo partly drawn),-8.9%[10 µM],.,.,.,4.5%[10 µM],.
Cc1ccc(S(=O)(=O)n2nc(C)c(S(=O)(=O)N3CCCCCC3)c2C)cc1C,.,.,-14.3%,2.0%,.,.
Cc1ccc2nc(/C(C#N)=C/c3ccc(-c4ccc(F)cc4F)o3)[nH]c2c1,.,.,5.17µM*,2.91µM*,.,.
CN(C)CCCNc1nc2cc(-c3ccccc3CO)sc2c(=O)n1C,.,.,-1.7%,-16.4%,.,0.4
Cc1cccc(N2CCN(S(=O)(=O)c3cc(C(=O)Nc4ccccc4Cl)ccc3F)CC2)c1C,.,.,23.1µM*,?,.,.
CCOC(=O)C1=C(C)C(c2ccc(OC)cc2)NC(=S)N1 (stereo not drawn),-4.5%,-1.9%,29.1µM*,20.6µM*,?,3.9
c1ccc(C2=NN(c3ccccc3)CC2)cc1,-26.5%,?,3.7%,-10.4%,?,31.6
CCCC[C@@H]1CNC(=S)N1CCCc1cc(OC)c(OC)c(OC)c1,?,?,?,?,8.91µM*,-3.7
CCn1cc(CN2CCC(C(=O)Nc3ccc(Oc4cccnc4)cc3)CC2)cn1,0.0%,15.8%,-3.3%,-12.8%,-17.5%,0.0
CCOC(=O)C1(C)CCCN(C(=O)c2cccc(C(F)(F)F)c2)C1 (stereo not drawn),.,.,?,?,.,44.7
COc1ccc(C(=O)C[n+]2cn(C(F)F)c3ccccc32)c(F)c1,11.9%,?,20.6µM*,?,10.0%,?
CCC(C)[C@H]1CNC(=S)N1CCc1cc(C(F)(F)F)cc(C(F)(F)F)c1 (stereo partly drawn),3.98µM*,2.6%,20.6µM*,?,2.24µM*,-55.5*
CCCS(=O)(=O)NCCc1sc2nc(-c3ccc(Cl)cc3)nn2c1C,.,.,8.2µM*,5.17µM*,.,.

# Source: PubChem BioAssay
